Assay outcomes (PubChem BioAssay)
3T3 cytotox – Cytotoxic Profiling in NIH 3T3 Cell Line of Diverse Libraries Using Quantitative High-Throughput Screening. NIH 3T3 viability, CellTiter-Glo ATP luminescence, 48-72 h. Potency, µM (highest dose often 96.7 µM), inactives show at the top dose activity change, negative = cytotoxicity, most hits filed as inhibitors. 94,000 compounds, 4.3% hits. AID 1345082, 2018; further: nearly all actives have a fitted effect of over 55% in size
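NIH 3T3 cells at 400 cells/well received 23 nL of compound by pintool and were incubated 48 or 72 h at 37 °C. Viability was read as ATP-coupled CellTiter-Glo luminescence.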
FLuc inh – Firefly luciferase inhibition profiling of diverse chemical library using quantitative high-throughput screening; Luciferin 4-monooxygenase (Photinus pyralis), P08659; purified P. pyralis luciferase, luminescence, biochemical; Potency, µM (highest dose often 115 µM), actives largely listed as inhibitors; 76,000 compounds, 2.5% hits; AID 1347043, 2019; further: nearly all actives have a fitted effect of over 65% in size
Target sequence (P08659 whole entry, looked up): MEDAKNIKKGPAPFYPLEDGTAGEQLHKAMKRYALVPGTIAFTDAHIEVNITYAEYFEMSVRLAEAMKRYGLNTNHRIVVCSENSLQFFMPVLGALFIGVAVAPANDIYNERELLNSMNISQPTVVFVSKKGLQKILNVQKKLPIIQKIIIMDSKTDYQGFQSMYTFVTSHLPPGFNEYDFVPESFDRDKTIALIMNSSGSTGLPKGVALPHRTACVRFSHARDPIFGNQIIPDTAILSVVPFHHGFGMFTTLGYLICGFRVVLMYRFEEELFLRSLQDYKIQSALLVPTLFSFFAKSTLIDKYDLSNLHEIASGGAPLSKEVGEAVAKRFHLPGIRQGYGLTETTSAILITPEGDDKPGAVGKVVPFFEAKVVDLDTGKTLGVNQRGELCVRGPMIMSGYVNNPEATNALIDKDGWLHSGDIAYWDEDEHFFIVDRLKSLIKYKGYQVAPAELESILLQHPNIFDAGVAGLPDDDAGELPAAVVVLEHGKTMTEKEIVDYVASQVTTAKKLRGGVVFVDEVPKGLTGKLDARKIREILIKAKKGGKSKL
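Purified 10nM P. pyralis luciferase with 10uM D-luciferin and 10uM ATP in 50mM Tris acetate pH 7.5, 10mM Mg acetate, 0.01% Tween-20, 0.05% BSA. qHTS titration; luminescence read by CCD imager.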
HEK cytotox – Cytotoxic Profiling in HEK 293 Cell Line of Diverse Libraries Using Quantitative High-Throughput Screening | AID 1345083, 2018 | HEK 293 viability, ATP luminescence (CellTiter-Glo), 48-72 h | Potency, µM (highest dose often 115 µM), without a hit: at the top dose activity change, negative = cytotoxicity, actives largely listed as inhibitors | 94,000 compounds, 6.6% hits; further: nearly all actives have a fitted effect of over 60% in size
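250 HEK 293 cells/well; compound by pintool; incubated 48 or 72 hr at 37 degree Celsius; CellTiter-Glo added, 10 min RT, luminescence imaged.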
NPR1 antag – Natriuretic polypeptide receptor (hNpr1) antagonism - Primary qHTS. AID 1347048, 2019. 76,000 compounds, 1.6% hits. Atrial natriuretic peptide receptor 1 (Homo sapiens), P16066. Potency, µM (titrated, usually from 46.3 µM), for the others: top-dose activity change, negative = inhibition, actives largely listed as inhibitors. HEK293 hNpr1 GloSensor cGMP, ANP-stimulated luminescence; calls by dose curve; further: nearly all actives have a fitted effect of over 60% in size
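HEK293 cells stably expressing human Npr1 and cGMP GloSensor pGS-40F, loaded 2 h with 2% GloSensor reagent, given compound 30 min at room temperature. Luminescence read before and 20 min after 0.1 nM hNppA.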
* marks the source's active call; other numbers are inactive results; i = inactive; ? = inconclusive; / = not tested or not shown; [ ] = dose if it differs, or a comment. A selection: hits, their analogues and other compounds. The true share with any hit is near 11%. Unless noted, the call rests on the fitted dose curve; in most records, active means well fitted curve in the direction sought with a large enough effect; inconclusive means small, poorly fitted or top-dose-only effect, or another doubt; inactive means no such curve, though single readings can be large; an effect the other way counts as inactive or inconclusive. On the % scale 0 is the no-effect control and ±100 the full control effect; potency means the concentration at half of the fitted maximal effect.

SMILES	3T3 cytotox	FLuc inh	HEK cytotox	NPR1 antag
COc1ccc(-c2cc(N3CCN(C(=O)c4c[nH]c5ccccc45)CC3)n[nH]2)cc1	25.1µM*	i	?	0.0%
CC(=O)N[C@H]1C[C@@H](c2nc(-c3ccc4c(c3)OCO4)no2)N(C)C1	-22.8%[174 µM]	i	-14.0%[172 µM]	1.2%[70.6 µM]
COCCNC(=O)C1(C)CN(Cc2ccccc2)Cc2ccc(NCC(C)C)nc21 (stereo not given)	22.4µM*	i	39.8µM*	-12.2%[70.6 µM]
COc1ccc(CN2CC(Oc3ccccc3C(=O)NCc3ccccc3)C2)c(OC)c1	?	i	50.1µM*	?
O=C(NCc1ccc(Cl)cc1)c1cc2cccnn2n1	?	44.7µM*	?	0.3%[70.6 µM]
O=C1c2c(nc(COc3cccc(F)c3)n2Cc2ccccc2)NCCN1CC1CC1	89.1µM*	i	100µM*	-3.3%[70.6 µM]
COc1ccc(-c2cn3cc(C(=O)NCc4ccc(Cl)cc4)nc3s2)cc1	-10.5%	/	-22.0%	/
CCCNC(=O)C1c2ccccc2C(=O)N(C2CCCCC2)C12CCCCC2 (stereo not given)	?	i	39.8µM*	1.5%
COCCNC(=O)c1coc(COc2ccc3c(c2)C(c2ccc(C)cc2)N(C(=O)C2CC2)CC3)n1 (stereo not given)	?	i	25.1µM*	2.0%
COc1ccc(CNC(=O)c2ccc3nnc(C4CCOCC4)n3c2)cc1	-28.6%	/	-2.0%	/
c1cc(-c2cc3c(ccn3Cc3ccncc3)c(N3CCOCC3)n2)c2cc[nH]c2c1	35.5µM*	i	31.6µM*	-16.1%[70.6 µM]
Cc1ccc(S(=O)(=O)N2CCN(C3CCN(Cc4cccnc4)C3=O)CC2)cc1C (stereo not given)	-23.5%	i	-39.6%	3.0%
COc1ccc(-c2cc3c(=O)n(CCNC(=O)c4ccccn4)ccn3n2)cc1	-27.1%	7.94µM*	-26.9%	-10.9%
COc1nc2c(cc1CNC(=O)C(C)(C)OC)C(=O)N(CCc1ccccn1)C2	-4.0%	i	1.2%	2.7%
COCCNC(=O)CCCN1C(=O)COc2ccc(C(=O)COc3ccc(C(C)(C)C)cc3)cc21	?	14.1µM*	?	-16.1%
CN(C)c1ccc(-c2noc([C@@H]3CCCN3Cc3nc4ccccc4n3C)n2)cn1	?	i	112µM*	2.2%[70.6 µM]
CCCCNC(=O)CCCN1C(=O)COc2ccc(C(C)(C)CC)cc21	?	i	44.7µM*	-0.9%
Cc1nc2cccnc2n1CC1CCCN(S(=O)(=O)c2cccc(Cl)c2)C1 (stereo not given)	?	i	?	?
COC(=O)[C@@H]1Cc2c([nH]c3ccccc23)[C@H]2C[C@H](NCCc3cnc[nH]3)C[C@@H](c3ccccc3F)N21	?	i	22.4µM*	-20.8%
CCOCCNC(=O)C1CCCN1Cc1cccc(-c2ccc(C)c(Cl)c2)c1 (stereo not given)	14.1µM*	/	?	/
CC(C)c1cccc(NC(=O)CN2C(=O)C(c3ccccc3)=NC23CCCC3)c1	?	i	35.5µM*	?
Cc1nc(C(=O)N2CCCC(CCc3cccc(C(F)(F)F)c3)C2)c(C)o1 (stereo not given)	?	i	25.1µM*	-29.0%
Cc1nn(Cc2ccccc2)c(C)c1[C@@H]1C=C[C@@H](NC(=O)c2cccs2)C1	?	i	?	-5.9%[70.6 µM]
Cc1ccc(-c2cccc(CN3CCCC3C(=O)NCc3ccccc3Cl)c2)cc1Cl (stereo not given)	?	/	44.7µM*	/
O=C(NCc1ccc2c(c1)OCO2)c1nc2cccnc2n(Cc2ccccc2)c1=O	?	/	79.4µM*	/
SMILES	3T3 cytotox	FLuc inh	HEK cytotox	NPR1 antag
COc1ccc(NC(=O)Cn2cccc2-c2nc(-c3ccc(F)cc3)no2)cc1	?	i	?	-2.7%
Cc1ccc(NC(=O)CN2C(=O)NC3(CCS(=O)(=O)CC3)C2=O)cc1C	i	i	17.3%	2.1%
CN1CCC2(C1)CN(CC1CCOCC1)c1ccc(C(=O)NCCc3ccccc3)cc12 (stereo not given)	?	i	?	7.5%[70.6 µM]
C1=C(c2nc(-c3cccc4[nH]ncc34)cc3c2ccn3Cc2cccnc2)CCOC1	?	i	89.1µM*	-20.0%[70.6 µM]
O=C(N[C@H]1CCN2C(=O)c3cc(-c4cccs4)ccc3NC(=O)[C@H]12)C1CCCC1	?	?	-26.7%[172 µM]	5.9%[70.6 µM]
COc1cc(F)ccc1-c1cc2c(ccn2CC2CCN(C)CC2)c(N2CCOCC2)n1	70.8µM*	i	100µM*	-2.5%[70.6 µM]
COCCCn1c(=O)c(C(=O)N2CCN(C(=O)c3ccc(C)cc3)CC2)nc2cccnc21	-2.9%	/	-6.9%	/
CCn1cc(S(=O)(=O)N2CCC(c3noc(COCc4ccccc4)n3)CC2)cn1	-17.4%	/	-15.6%	/
Cc1ccccc1CN1CCCC(CCNS(=O)(=O)C2CC2)C1 (stereo not given)	-1.0%	i	-11.5%	-0.9%
Cc1ccc(-c2cc(N3CCCN(C(=O)c4ccccc4F)CC3)n[nH]2)cc1C	?	i	28.2µM*	-24.0%
CCOCC(=O)N1CCN(c2nnnn2-c2ccccc2)CC(O)C1 (stereo not given)	i	i	0.2%	0.0%
COc1ccc(NC(=O)CCc2ccnc(N3CCCC3)c2)c(OC)c1	-23.8%	i	-15.7%	-4.7%
CS(=O)(=O)c1ccc(CN2CCC[C@H]2c2nc(-c3ccnc(N4CCOCC4)c3)no2)cc1	-1.4%	i	i	1.3%
O[C@@H]1C[C@@H](c2nc(-c3ccccc3)no2)N(Cc2ccccc2)C1	?	i	-13.5%[172 µM]	-6.0%[70.6 µM]
CCN(CC)Cc1nc(C2(O)CCN(Cc3ccccc3O)CC2)cs1	?	i	-24.5%[172 µM]	2.1%[70.6 µM]
O=C(NCc1ccco1)c1cc(-c2ccccc2F)cc2c1OCCN2Cc1cccnc1	?	i	?	-29.1%
CCN1CCC(N2CCC(Oc3ccccc3-c3nc(-c4ccncc4)no3)C2)CC1 (stereo not given)	6.31µM*	i	12.6µM*	-2.3%
Cc1ccccc1CN1Cc2nc(-c3cccc(C(N)=O)c3)ccc2OCC1=O	?	i	70.8µM*	-14.4%[70.6 µM]
Cn1ccc(NC(=O)c2ccc3c(c2)C2(CCN(CC4CC4)C2)CN3Cc2ccccc2)n1 (stereo not given)	?	i	31.6µM*	-9.3%
